Measured values reported in PubChem BioAssay.
Calls of active or inactive are those of the source.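 How the source made its calls, unless noted: active means compound that reduces growth-factor-driven endothelial tube area in a mixed cell culture, no cutoff stated; inactive means the rest.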

What was measured:
[1] = stimulators of insulin release from INS-1E, primary screen, cell-based, 5 mM glucose, NPC library (AID 1117329;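 active means compound raises insulin release from rat beta cells at 5 mM glucose, no numeric limit stated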); conditions: rat INS-1E insulin secretion, at 10 µM, stronger effect = higher value
[2] = growth inhibition of GSK3B-pretreated HCT116 cells – cell-based, CellTiter-Glo, 0.2 to 20 µM (AID 1117336;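 active means compounds lowering colon cancer cell viability after pretreatment blocking the GSK3B kinase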); conditions: HCT116 viability after GSK3B inhibitor, at 20 µM, stronger effect = higher value
[3] = inhibition of endothelial tube formation, primary screen, imaging, VEGF stimulated, CD31 staining, tube area, NPC library (AID 1117340); conditions: VEGF-stimulated ADSC/ECFC co-culture, at 10 µM, stronger effect = higher value
[4] = glucagon-like peptide 1 release enhancers, primary assay, NCI-H716 cell line, NPC library (AID 1117341;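 active means compound raises GLP1 secretion from the human gut endocrine cells, with no numeric limit stated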); conditions: NCI-H716 cells, at 10 µM, stronger effect = higher value
[5] = HCT116 colon cancer cell growth inhibition, primary screen, CellTiter-Glo luminescence, NPC library (AID 1117342;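 active means compounds that lower survival of HCT116 colon cancer cells in the luminescence readout, no numeric limit stated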); conditions: at 20 µM (top of the series)
[6] = CellTiter-Glo luminescent readout of SW480 viability loss, NPC library primary (AID 1117343;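 active means compounds that lower viability of the colon cancer cells in the luminescence readout, with no numeric limit stated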); conditions: CellTiter-Glo luminescence; at 20 µM (top of the series)
[7] = decreased DLD-1 cellular survival, CellTiter-Glo luminescent readout, NPC compound collection, primary HTS (AID 1117346;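 active means compounds that lower survival of DLD-1 colon cancer cells in the luminescence readout, no cutoff given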); conditions: DLD-1 viability, CellTiter-Glo luminescence; at 20 µM (top of the series)
[8] = biological target: 6-phosphogluconate dehydrogenase, decarboxylating (Homo sapiens) (UniProt P52209); experiment: 6PGD enzyme inhibitors, primary screen, biochemical, human, recombinant enzyme, NADPH absorbance (AID 1159550;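 active means at least 20% inhibition of 6-phosphogluconate dehydrogenase activity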); conditions: recombinant 6PGD, NADPH absorbance 341 nm; at 10 µM; stronger effect = higher value
Sequence of 6-phosphogluconate dehydrogenase, decarboxylating (Homo sapiens) (P52209 whole entry, looked up): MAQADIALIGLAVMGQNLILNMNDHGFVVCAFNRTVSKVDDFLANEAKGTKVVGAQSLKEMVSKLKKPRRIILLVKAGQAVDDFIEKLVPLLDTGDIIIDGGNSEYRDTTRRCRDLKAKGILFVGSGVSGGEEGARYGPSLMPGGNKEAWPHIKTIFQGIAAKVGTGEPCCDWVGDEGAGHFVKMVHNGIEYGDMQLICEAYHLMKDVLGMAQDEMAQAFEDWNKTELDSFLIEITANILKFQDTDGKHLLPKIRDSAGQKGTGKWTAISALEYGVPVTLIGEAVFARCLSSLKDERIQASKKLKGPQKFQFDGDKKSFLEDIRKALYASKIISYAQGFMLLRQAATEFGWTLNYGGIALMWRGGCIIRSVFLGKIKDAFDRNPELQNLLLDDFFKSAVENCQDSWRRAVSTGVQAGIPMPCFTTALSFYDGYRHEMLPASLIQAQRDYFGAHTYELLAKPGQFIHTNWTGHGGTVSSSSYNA

[9] = differential killing of epithelial or mesenchymal cells, primary screen, imaging, PC-3E GFP, TEM4-18 mCherry, co-culture (AID 1345086;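 active means compounds killing one labelled cell type while sparing the other, by normalised counts and ratio limits, not self-fluorescent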;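 on all read-outs here: cells exposed to compound for 72 h before imaging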;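 on red/green cell ratio (normalised): normalised mesenchymal count divided by normalised epithelial count so high means epithelial killing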); conditions: imaging cell counts, at 1 µM; for red/green cell ratio (normalised): actives lie on both sides, counts scaled to control wells, 1 = unselective
[10] = measured here: epithelial PC-3E GFP cell survival
[11] = measured here: mesenchymal TEM4-18 mCherry cell survival

Row | SMILES | insulin secretion stimulation [1] | viability decrease [2] | tube area decrease [3] | GLP1 secretion stimulation [4] | inhibition of viability [5] | viability decrease (inhibition) [6] | viability decrease (inhibition) [7] | inhibition [8] | red/green cell ratio (normalised) [9] | normalised cell number [9, 10] | normalised cell number [9, 11]
1 | COc1cc2c3cc1Oc1cc(ccc1O)C[C@@H]1c4c(cc(OC)c(O)c4Oc4ccc(cc4)C[C@@H]3N(C)CC2)CC[N+]1(C)C | -0.3% (inactive) | -3% (inactive) | 13.9% (inactive) | -1.7% (inactive) | -1.93% (inactive) | 5.3% (inactive) | -2.9% (inactive) | 0.384% (inactive) | 0.97 (inactive) | 1.08 | 1.05
2 | N=C(N)N | 1.1% (inactive) | -1.8% (inactive) | 12.8% (inactive) | -1.2% (inactive) | 1.3% (inactive) | 1% (active) | -1.3% (inactive) | 0.391% (inactive) | 1.05 (inactive) | 0.94 | 0.99
3 | CNC1(C)C2CCC(C2)C1(C)C (centres undefined) | 3.5% (inactive) | -6% (inactive) | -1.8% (inactive) | 4.9% (inactive) | 15.7% (inactive) | 8.7% (inactive) | 1.8% (inactive) | -9.67% (inactive) | 0.89 (inactive) | 1.09 | 0.97
4 | CCCCC1C(=O)N(c2ccccc2)N(c2ccc(O)cc2)C1=O (centres undefined) | -0.2% (inactive) | 6.7% (inactive) | 50.3% (active) | 12.4% (inactive) | 57.7% (active) | 124% (active) | 101% (active) | -5.96% (inactive) | 1.01 (inactive) | 1.07 | 1.08
5 | Nc1nccs1 | -0.1% (inactive) | 12.4% (inactive) | 5.4% (inactive) | -1% (inactive) | 25.5% (inactive) | 66.3% (active) | 10% (active) | 5.79% (inactive) | 0.78 (inactive) | 1.25 | 0.98
6 | O=C1NCC2(CCN(CCc3ccccc3)CC2)O1 | -0.9% (inactive) | 1.6% (inactive) | 18.6% (inactive) | 0% (inactive) | 8.9% (inactive) | 48% (inactive) | -32.8% (inactive) | 13.7% (inactive) | 0.97 (inactive) | 1.16 | 1.12
7 | O=C(O)c1cc(O)c(O)c(O)c1 | -0.6% (inactive) | 44.8% (inactive) | -2.4% (inactive) | 5.1% (inactive) | 1.3% (inactive) | 36.1% (inactive) | 39.5% (inactive) | 3.08% (inactive) | 0.96 (inactive) | 1.14 | 1.09
8 | CC(=O)OC/C=C(C)/C=C/C=C(C)/C=C/C1=C(C)CCCC1(C)C | 3% (inactive) | -11.9% (inactive) | 0.2% (inactive) | 5.9% (inactive) | 2.7% (inactive) | -5.5% (inactive) | -3.2% (inactive) | -10.8% (inactive) | 0.94 (inactive) | 1 | 0.94
9 | Oc1c(Cl)cc(Cl)cc1Sc1cc(Cl)cc(Cl)c1O | 5.2% (inactive) | 99.2% (active) | 103% (active) | 23.6% (active) | 103% (active) | 113% (active) | 102% (active) | -6.91% (inactive) | 0.99 (inactive) | 1.15 | 1.14
10 | Nc1ncnc2nc[nH]c12 | -0.3% (inactive) | -4.6% (inactive) | -30.5% (inactive) | -1.7% (inactive) | -30.2% (inactive) | -59.6% (inactive) | -23.8% (inactive) | 2.63% (inactive) | 1.1 (inactive) | 1.11 | 1.22
11 | CCCCOc1cc(C(=O)NCCN(CC)CC)c2ccccc2n1 | 1.6% (inactive) | -47.5% (inactive) | 3.5% (inactive) | 7.7% (inactive) | 45.3% (inactive) | 49.2% (inactive) | 29.5% (inactive) | -0.88% (inactive) | 0.94 (inactive) | 1.33 | 1.25
12 | CCCCOc1ccc(C(=O)CCN2CCCCC2)cc1 | 2.3% (inactive) | 55.8% (active) | 12.5% (inactive) | -0.1% (inactive) | 59.9% (active) | 59.5% (active) | 31.3% (inactive) | 9.17% (inactive) | 1.3 (inactive) | 1.09 | 1.41
13 | COc1ccc(C(=O)c2ccccc2O)c(O)c1 | -0.5% (inactive) | -1.1% (inactive) | 1.6% (inactive) | -1.5% (inactive) | -9.15% (inactive) | 1.6% (inactive) | -1.5% (inactive) | 11.7% (inactive) | 1.27 (inactive) | 1.28 | 1.63
14 | CN(C)/N=N/c1nc[nH]c1C(N)=O | 1.8% (inactive) | -107% (inactive) | 85.4% (active) | -1.3% (inactive) | -2.45% (inactive) | 34.5% (inactive) | -4.2% (inactive) | -2.23% (inactive) | 0.71 (inactive) | 1.47 | 1.04
15 | CC(=O)OCC(COC(C)=O)OC(C)=O | 0.7% (inactive) | -25.5% (inactive) | -8.3% (inactive) | 0.1% (inactive) | -1.2% (inactive) | -5.5% (inactive) | -3.8% (inactive) | 1.31% (inactive) | 1.26 (inactive) | 0.97 | 1.22
16 | CO[C@@]1(NC(=O)C(C(=O)O)c2ccc(O)cc2)C(=O)N2C(C(=O)O)=C(CSc3nnnn3C)CO[C@@H]21 (some centres undefined) | -0.4% (inactive) | 23.9% (inactive) | 10.2% (inactive) | 1.3% (inactive) | 2.9% (inactive) | 25.1% (inactive) | -26% (inactive) | 3.95% (inactive) | 0.93 (inactive) | 1.2 | 1.11
17 | O=C1c2ccccc2C(=O)c2c1ccc(O)c2O | -2% (inactive) | 45.6% (inactive) | -9.9% (inactive) | -3.8% (inactive) | 9.2% (inactive) | 112% (active) | 65.7% (active) | 1.17% (inactive) | 0.87 (inactive) | 1.05 | 0.91
18 | CCCCCN(CCCCC)C(=O)C(CCC(=O)O)NC(=O)c1ccc(Cl)c(Cl)c1 (centres undefined) | 2.8% (inactive) | -12.2% (inactive) | 4.7% (inactive) | 6.6% (inactive) | 4.6% (inactive) | 40.9% (inactive) | 38.9% (inactive) | 2.64% (inactive) | 0.82 (inactive) | 1.1 | 0.9
19 | O=C(O)[C@@H]1[C@H]2C[C@H]3c4[nH]c5ccccc5c4CCN3C[C@@H]2CC[C@@H]1O | -0.3% (inactive) | -25.2% (inactive) | 9.1% (inactive) | 0.3% (inactive) | -4.53% (inactive) | 13% (inactive) | -18.9% (inactive) | 2.44% (inactive) | 1.08 (inactive) | 0.89 | 0.95
20 | O=C(O)P(=O)(O)O | 0.5% (inactive) | -27.7% (inactive) | 0.7% (inactive) | -0.4% (inactive) | -5.05% (inactive) | 2.3% (inactive) | -16.6% (inactive) | -6.34% (inactive) | 0.82 (inactive) | 1.21 | 0.99
21 | N[C@@H](CCC(=O)N[C@@H](CS)C(=O)NCC(=O)O)C(=O)O | -0.3% (inactive) | -46.1% (inactive) | 16.9% (inactive) | -3.8% (inactive) | 5.53% (inactive) | 8.1% (inactive) | -4.3% (inactive) | 0.532% (inactive) | 1.12 (inactive) | 0.76 | 0.85
22 | O=c1[nH]cnc2nc[nH]c12 | 0.7% (inactive) | -11% (inactive) | -3.2% (inactive) | 0.7% (inactive) | -26.8% (inactive) | -73% (inactive) | -26.4% (inactive) | 4.21% (inactive) | 1.25 (inactive) | 0.95 | 1.18
23 | CC1CCc2cc(F)cc3c(=O)c(C(=O)O)cn1c23 (centres undefined) | 1.1% (inactive) | -105% (inactive) | 3.3% (inactive) | -1.9% (inactive) | 19.6% (inactive) | 51.1% (active) | -6.7% (inactive) | 2.78% (inactive) | 1.19 (inactive) | 0.89 | 1.05
24 | C[N+]12CCC(CC1)C(OC(=O)C(O)(c1ccccc1)c1ccccc1)C2 (centres undefined) | -0.3% (inactive) | -30.2% (inactive) | 0.5% (inactive) | -3.1% (inactive) | 10.6% (inactive) | 22.9% (inactive) | -13.7% (inactive) | 11.7% (inactive) | 1.14 (inactive) | 1.17 | 1.33
25 | O=C(O)c1ccccc1Nc1cccc(C(F)(F)F)c1 | 0.1% (inactive) | 91.3% (active) | 47.5% (active) | 9.5% (inactive) | 66.3% (active) | 70.1% (active) | 78.8% (active) | 2.7% (inactive) | 0.85 (inactive) | 1.18 | 1
26 | CN(C)C(=O)Oc1cccc([N+](C)(C)C)c1 | -0.9% (inactive) | 10% (inactive) | -12.9% (active) | 1.3% (inactive) | 2.9% (inactive) | -16.1% (inactive) | -5.8% (inactive) | -2.26% (inactive) | 1.18 (inactive) | 0.88 | 1.04
27 | COc1cc(OC)cc(OC)c1 | 2.1% (inactive) | -6.5% (inactive) | 7.3% (inactive) | -0.4% (inactive) | -3.13% (inactive) | -10.2% (inactive) | -8.5% (inactive) | 14.4% (inactive) | 0.87 (inactive) | 1.26 | 1.09
28 | Nc1ccc(S(=O)(=O)Nc2ccc(Cl)nn2)cc1 | 1% (inactive) | 6.1% (inactive) | 12.6% (inactive) | -1.5% (inactive) | -6.17% (inactive) | 15.5% (inactive) | 0.7% (inactive) | 10.1% (inactive) | 1.19 (inactive) | 0.46 | 0.54
29 | O=C(O)c1ccc(S(=O)(=O)N(Cl)Cl)cc1 | 1.2% (inactive) | -8.9% (inactive) | -29.4% (inactive) | 0% (inactive) | 8.13% (inactive) | 16.9% (inactive) | -6.9% (inactive) | 13.4% (inactive) | 0.95 (inactive) | 1.13 | 1.08
